B1: unnamed (peptide)
chain: NVLRKILEIPLHSFS

Target: CaNbp2
Assay: SPOT peptide array binding signal intensity (averaged, normalized) (arbitrary units (background-subtracted, floor 0; scale differs between SH3 domains)); higher = stronger binding of the SH3 domain to the peptide
Procedure, shortened: (§1)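 GST-fused SH3 domains from four yeast species were expressed in E. coli BL21(DE3), purified on glutathione Sepharose and incubated at 10 μg/ml overnight at 4°C in TBS-based blocking buffer on cellulose membranes carrying synthetic 15-mer peptides, with cysteines replaced by serines. Bound protein was detected with anti-GST antibody, an HRP anti-mouse secondary and luminol, then imaged and quantified with Genespotter. Binding signal is the normalized, background-subtracted spot intensity averaged over replicates, in arbitrary units that differ between domains.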

Binder | SPOT peptide array binding signal intensity
B1 | 94.5

Target: CaRvs167
Assay: as above
Procedure, shortened: as §1

Binder | SPOT peptide array binding signal intensity
B1 | ≤ 0

Target: CaRvs167-3
Assay: as above
Procedure, shortened: as §1

Binder | SPOT peptide array binding signal intensity
B1 | 7.25

Target: CaSho1
Assay: as above
Procedure, shortened: as §1

Binder | SPOT peptide array binding signal intensity
B1 | 75

Target: CaSla1-D1-D2
Assay: as above
Procedure, shortened: as §1

Binder | SPOT peptide array binding signal intensity
B1 | ≤ 0

Target: CaSla1-D3
Assay: as above
Procedure, shortened: as §1

Binder | SPOT peptide array binding signal intensity
B1 | ≤ 0

Target: ScAbp1
Assay: as above
Procedure, shortened: as §1

Binder | SPOT peptide array binding signal intensity
B1 | 2

Target: ScBbc1
Assay: as above
Procedure, shortened: as §1

Binder | SPOT peptide array binding signal intensity
B1 | ≤ 0

Target: ScBem1-D1
Assay: as above
Procedure, shortened: as §1

Binder | SPOT peptide array binding signal intensity
B1 | ≤ 0

Target: ScBzz1-D1
Assay: as above
Procedure, shortened: as §1

Binder | SPOT peptide array binding signal intensity
B1 | 12

Target: ScBzz1-D2
Assay: as above
Procedure, shortened: as §1

Binder | SPOT peptide array binding signal intensity
B1 | 26

Target: ScCyk3
Assay: as above
Procedure, shortened: as §1

Binder | SPOT peptide array binding signal intensity
B1 | 31

Target: ScFus1
Assay: as above
Procedure, shortened: as §1

Binder | SPOT peptide array binding signal intensity
B1 | 123

Target: ScHof1
Assay: as above
Procedure, shortened: as §1

Binder | SPOT peptide array binding signal intensity
B1 | ≤ 0

Target: ScHse1
Assay: as above
Procedure, shortened: as §1

Binder | SPOT peptide array binding signal intensity
B1 | 1780

Target: ScLsb1
Assay: as above
Procedure, shortened: as §1

Binder | SPOT peptide array binding signal intensity
B1 | 59.8

Target: ScLsb2
Assay: as above
Procedure, shortened: as §1

Binder | SPOT peptide array binding signal intensity
B1 | ≤ 0

Target: ScLsb3
Assay: as above
Procedure, shortened: as §1

Binder | SPOT peptide array binding signal intensity
B1 | ≤ 0

Target: ScLsb4
Assay: as above
Procedure, shortened: as §1

Binder | SPOT peptide array binding signal intensity
B1 | ≤ 0

Target: ScMyo3
Assay: as above
Procedure, shortened: as §1

Binder | SPOT peptide array binding signal intensity
B1 | 0.75

Target: ScMyo5
Assay: as above
Procedure, shortened: as §1

Binder | SPOT peptide array binding signal intensity
B1 | ≤ 0

Target: ScNbp2
Assay: as above
Procedure, shortened: as §1

Binder | SPOT peptide array binding signal intensity
B1 | 9.5

Target: ScPex13
Assay: as above
Procedure, shortened: as §1

Binder | SPOT peptide array binding signal intensity
B1 | ≤ 0

Target: ScRvs167
Assay: as above
Procedure, shortened: as §1

Binder | SPOT peptide array binding signal intensity
B1 | 0.833

Target: ScSho1
Assay: as above
Procedure, shortened: as §1

Binder | SPOT peptide array binding signal intensity
B1 | 120

Target: ScSla1-D1-D2
Assay: as above
Procedure, shortened: as §1

Binder | SPOT peptide array binding signal intensity
B1 | ≤ 0

Target: ScSla1-D3
Assay: as above
Procedure, shortened: as §1

Binder | SPOT peptide array binding signal intensity
B1 | ≤ 0

Target: SpAbp1-D1
Assay: as above
Procedure, shortened: as §1

Binder | SPOT peptide array binding signal intensity
B1 | ≤ 0

Target: SpBbc1
Assay: as above
Procedure, shortened: as §1

Binder | SPOT peptide array binding signal intensity
B1 | 38

Target: SpBzz1-D1
Assay: as above
Procedure, shortened: as §1

Binder | SPOT peptide array binding signal intensity
B1 | ≤ 0

Target: SpBzz1-D2
Assay: as above
Procedure, shortened: as §1

Binder | SPOT peptide array binding signal intensity
B1 | ≤ 0

Target: SpCyk3
Assay: as above
Procedure, shortened: as §1

Binder | SPOT peptide array binding signal intensity
B1 | 0.5

Target: SpHof1
Assay: as above
Procedure, shortened: as §1

Binder | SPOT peptide array binding signal intensity
B1 | 2

Target: SpHof1-2
Assay: as above
Procedure, shortened: as §1

Binder | SPOT peptide array binding signal intensity
B1 | ≤ 0

Target: SpHof1-3
Assay: as above
Procedure, shortened: as §1

Binder | SPOT peptide array binding signal intensity
B1 | 591

Target: SpHse1
Assay: as above
Procedure, shortened: as §1

Binder | SPOT peptide array binding signal intensity
B1 | 2430

Target: SpLsb1
Assay: as above
Procedure, shortened: as §1

Binder | SPOT peptide array binding signal intensity
B1 | ≤ 0

Target: SpLsb4
Assay: as above
Procedure, shortened: as §1

Binder | SPOT peptide array binding signal intensity
B1 | ≤ 0

Target: SpMyo1
Assay: as above
Procedure, shortened: as §1

Binder | SPOT peptide array binding signal intensity
B1 | ≤ 0

Target: SpNbp2
Assay: as above
Procedure, shortened: as §1

Binder | SPOT peptide array binding signal intensity
B1 | 32.5

Target: SpPex13
Assay: as above
Procedure, shortened: as §1

Binder | SPOT peptide array binding signal intensity
B1 | 2

Target: SpRvs167
Assay: as above
Procedure, shortened: as §1

Binder | SPOT peptide array binding signal intensity
B1 | ≤ 0

Target: SpSla1-D1-D2
Assay: as above
Procedure, shortened: as §1

Binder | SPOT peptide array binding signal intensity
B1 | ≤ 0

Target: SpSla1-D3
Assay: as above
Procedure, shortened: as §1

Binder | SPOT peptide array binding signal intensity
B1 | ≤ 0

From the supplement of paper PMC4466140
